# For some of these results: Results with a measured potency or affinity are listed apart.
# Assays:
# Design in all cases: scale not given: direction of the effect not stated beside the values
# [1] = target: Protein translocase subunit SecA (Escherichia coli (strain K12)) (UniProt P10408); assay: Assay to Identify E. coli SecA ATPase Inhibitors; assay type: functional; settings: 30 µM
# [2] = target: T1, Ubiquitin-activating enzyme e1, putative (Leishmania donovani (strain BPK282A1)) (UniProt E9BSI1); assay: Leishmania donovani Ubiquitin Activating Enzyme (LdE1); assay type: functional; settings: 30 µM
# T1 sequence (whole entry): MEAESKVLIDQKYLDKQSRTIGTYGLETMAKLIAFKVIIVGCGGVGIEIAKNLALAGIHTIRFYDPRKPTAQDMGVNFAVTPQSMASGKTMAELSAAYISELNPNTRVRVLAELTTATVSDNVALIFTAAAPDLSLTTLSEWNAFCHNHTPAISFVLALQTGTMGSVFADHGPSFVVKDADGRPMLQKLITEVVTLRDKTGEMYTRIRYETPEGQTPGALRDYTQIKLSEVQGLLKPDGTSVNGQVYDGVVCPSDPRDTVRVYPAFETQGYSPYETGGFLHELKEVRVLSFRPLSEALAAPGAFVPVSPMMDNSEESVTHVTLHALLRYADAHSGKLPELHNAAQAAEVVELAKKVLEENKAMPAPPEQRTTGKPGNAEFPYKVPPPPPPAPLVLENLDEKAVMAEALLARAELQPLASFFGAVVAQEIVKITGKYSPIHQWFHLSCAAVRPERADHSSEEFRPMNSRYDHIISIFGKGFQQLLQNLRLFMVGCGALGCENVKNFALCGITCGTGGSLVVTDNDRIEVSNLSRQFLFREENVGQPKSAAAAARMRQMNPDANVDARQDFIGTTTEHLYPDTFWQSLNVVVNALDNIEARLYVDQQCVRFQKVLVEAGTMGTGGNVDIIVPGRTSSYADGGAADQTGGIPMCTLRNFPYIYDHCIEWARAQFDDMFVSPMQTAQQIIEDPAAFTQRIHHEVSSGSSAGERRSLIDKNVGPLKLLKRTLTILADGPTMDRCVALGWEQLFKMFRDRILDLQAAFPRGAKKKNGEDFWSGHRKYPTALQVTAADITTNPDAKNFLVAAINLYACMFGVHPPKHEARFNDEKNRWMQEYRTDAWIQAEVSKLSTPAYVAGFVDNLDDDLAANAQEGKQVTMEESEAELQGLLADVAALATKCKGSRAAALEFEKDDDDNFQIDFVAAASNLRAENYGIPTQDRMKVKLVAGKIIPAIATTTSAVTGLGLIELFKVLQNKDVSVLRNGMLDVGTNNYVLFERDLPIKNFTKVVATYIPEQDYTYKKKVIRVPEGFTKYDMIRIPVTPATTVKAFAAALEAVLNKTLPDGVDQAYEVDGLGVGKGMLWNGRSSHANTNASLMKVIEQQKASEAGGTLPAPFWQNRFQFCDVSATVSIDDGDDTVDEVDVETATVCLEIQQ
# [3] = target: AMP-activated protein kinase, AMPK (Homo sapiens) (UniProt P54646+O43741+P54619+Q9UGJ0+Q9Y478+Q13131+Q9UGI9); assay: AMP-dependent Kinase enzyme assay. An in vitro enzyme assay that detects ADP turnover that is directly proportional to AMPK activity. This uses naive AMPK that is activated during the assay with MK-8722; assay type: functional; settings: 30 µM
# [4] = target: Sialic acid-binding Ig-like lectin 9 (Homo sapiens) (UniProt Q9Y336); assay: Hs-Siglec9 ALPHAscreen SOP 20170721; settings: 10 µM
# [5] = tested on: Trypanosoma cruzi; assay: Trypanosoma cruzi phosphomannomutase and mannose-1-phosphate guanylyltransferase assay; assay type: functional; settings: 10 µM
# [6] = target: T2, Arginase-2, mitochondrial (Homo sapiens) (UniProt P78540); assay: in vitro enzyme assay to detect the production of urea directly proportional to the activity of Arginase II; assay type: functional; settings: 33.3 µM; further: in the data most compounds retested in dose-response had high values
# T2 sequence (whole entry): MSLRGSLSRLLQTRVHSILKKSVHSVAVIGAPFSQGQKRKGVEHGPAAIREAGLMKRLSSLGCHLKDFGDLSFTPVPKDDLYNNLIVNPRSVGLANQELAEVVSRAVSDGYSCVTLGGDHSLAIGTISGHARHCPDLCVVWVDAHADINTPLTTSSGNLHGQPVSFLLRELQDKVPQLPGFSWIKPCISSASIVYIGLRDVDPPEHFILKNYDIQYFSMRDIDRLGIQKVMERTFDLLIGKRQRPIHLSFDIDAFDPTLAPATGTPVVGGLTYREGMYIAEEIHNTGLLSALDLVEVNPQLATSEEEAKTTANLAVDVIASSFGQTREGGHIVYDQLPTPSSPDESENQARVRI
# [7] = target: T3, Proteasome subunit beta (Trypanosoma cruzi) (UniProt O96673); assay: Trypanosoma cruzi proteasome chymotrypsin-like activity (TcProtChymo) assay.; further: in the data most compounds retested in dose-response had high values; assay type: functional; settings: 9.37 µM
# T3 sequence (whole entry): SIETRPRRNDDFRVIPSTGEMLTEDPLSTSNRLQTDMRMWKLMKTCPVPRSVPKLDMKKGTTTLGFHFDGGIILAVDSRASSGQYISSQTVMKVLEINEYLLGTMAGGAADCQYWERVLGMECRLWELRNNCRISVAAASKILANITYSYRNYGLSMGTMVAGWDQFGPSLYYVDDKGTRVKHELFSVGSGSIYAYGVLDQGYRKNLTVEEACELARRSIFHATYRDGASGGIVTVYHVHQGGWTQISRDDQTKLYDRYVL
# [8] = organism: Homo sapiens; assay: To identify inhibition of the IFN signalling (Jak-Stat) pathway via expression of an eGFP reporter gene under the control of an IFN-stimulated response element (ISRE) containing MxA promoter.; assay type: functional; settings: 30 µM
# [9] = target: T4, Tyrosyl-tRNA synthetase, putative (Trypanosoma cruzi (strain CL Brener)) (UniProt Q4DSP6); assay: Trypanosoma cruzi tyrosyl tRNA synthetase (TcYRS) _High Tyrosine SOP; assay type: functional; settings: 30 µM; further: in the data most compounds retested in dose-response had high values
# T4 sequence (whole entry): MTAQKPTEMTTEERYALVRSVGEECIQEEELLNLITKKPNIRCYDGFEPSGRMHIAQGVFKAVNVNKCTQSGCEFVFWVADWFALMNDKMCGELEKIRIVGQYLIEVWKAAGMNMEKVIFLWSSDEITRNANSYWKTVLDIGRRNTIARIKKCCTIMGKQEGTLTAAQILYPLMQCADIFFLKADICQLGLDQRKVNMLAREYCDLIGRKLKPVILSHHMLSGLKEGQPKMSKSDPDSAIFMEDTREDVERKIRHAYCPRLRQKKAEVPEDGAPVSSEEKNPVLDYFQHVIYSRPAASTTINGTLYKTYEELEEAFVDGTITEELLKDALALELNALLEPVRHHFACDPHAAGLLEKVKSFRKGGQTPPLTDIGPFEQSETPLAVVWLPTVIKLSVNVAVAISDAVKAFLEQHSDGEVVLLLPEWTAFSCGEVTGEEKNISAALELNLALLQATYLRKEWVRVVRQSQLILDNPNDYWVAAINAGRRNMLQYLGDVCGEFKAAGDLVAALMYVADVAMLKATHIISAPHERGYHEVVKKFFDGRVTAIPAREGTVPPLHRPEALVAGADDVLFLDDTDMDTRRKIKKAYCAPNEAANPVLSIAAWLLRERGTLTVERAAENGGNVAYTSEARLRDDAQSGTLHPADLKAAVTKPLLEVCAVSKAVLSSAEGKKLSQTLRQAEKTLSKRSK
# [10] = target: T4, Tyrosyl-tRNA synthetase, putative (Trypanosoma cruzi (strain CL Brener)); assay: Trypanosoma cruzi tyrosyl tRNA synthetase (TcYRS) SOP; assay type: functional; settings: 30 µM
# [11] = target: Chromo domain-containing protein 1 (Saccharomyces cerevisiae (strain ATCC 204508 / S288c) (Baker's yeast)) (UniProt P32657); assay: ScCHD-1 Enzyme Inhibition Assay; assay type: functional; settings: 30 µM; further: in the data most compounds retested in dose-response had high values
# Chromo domain-containing protein 1 (Saccharomyces cerevisiae (strain ATCC 204508 / S288c) (Baker's yeast)), sequence (P32657 whole entry, the tested form may be a part): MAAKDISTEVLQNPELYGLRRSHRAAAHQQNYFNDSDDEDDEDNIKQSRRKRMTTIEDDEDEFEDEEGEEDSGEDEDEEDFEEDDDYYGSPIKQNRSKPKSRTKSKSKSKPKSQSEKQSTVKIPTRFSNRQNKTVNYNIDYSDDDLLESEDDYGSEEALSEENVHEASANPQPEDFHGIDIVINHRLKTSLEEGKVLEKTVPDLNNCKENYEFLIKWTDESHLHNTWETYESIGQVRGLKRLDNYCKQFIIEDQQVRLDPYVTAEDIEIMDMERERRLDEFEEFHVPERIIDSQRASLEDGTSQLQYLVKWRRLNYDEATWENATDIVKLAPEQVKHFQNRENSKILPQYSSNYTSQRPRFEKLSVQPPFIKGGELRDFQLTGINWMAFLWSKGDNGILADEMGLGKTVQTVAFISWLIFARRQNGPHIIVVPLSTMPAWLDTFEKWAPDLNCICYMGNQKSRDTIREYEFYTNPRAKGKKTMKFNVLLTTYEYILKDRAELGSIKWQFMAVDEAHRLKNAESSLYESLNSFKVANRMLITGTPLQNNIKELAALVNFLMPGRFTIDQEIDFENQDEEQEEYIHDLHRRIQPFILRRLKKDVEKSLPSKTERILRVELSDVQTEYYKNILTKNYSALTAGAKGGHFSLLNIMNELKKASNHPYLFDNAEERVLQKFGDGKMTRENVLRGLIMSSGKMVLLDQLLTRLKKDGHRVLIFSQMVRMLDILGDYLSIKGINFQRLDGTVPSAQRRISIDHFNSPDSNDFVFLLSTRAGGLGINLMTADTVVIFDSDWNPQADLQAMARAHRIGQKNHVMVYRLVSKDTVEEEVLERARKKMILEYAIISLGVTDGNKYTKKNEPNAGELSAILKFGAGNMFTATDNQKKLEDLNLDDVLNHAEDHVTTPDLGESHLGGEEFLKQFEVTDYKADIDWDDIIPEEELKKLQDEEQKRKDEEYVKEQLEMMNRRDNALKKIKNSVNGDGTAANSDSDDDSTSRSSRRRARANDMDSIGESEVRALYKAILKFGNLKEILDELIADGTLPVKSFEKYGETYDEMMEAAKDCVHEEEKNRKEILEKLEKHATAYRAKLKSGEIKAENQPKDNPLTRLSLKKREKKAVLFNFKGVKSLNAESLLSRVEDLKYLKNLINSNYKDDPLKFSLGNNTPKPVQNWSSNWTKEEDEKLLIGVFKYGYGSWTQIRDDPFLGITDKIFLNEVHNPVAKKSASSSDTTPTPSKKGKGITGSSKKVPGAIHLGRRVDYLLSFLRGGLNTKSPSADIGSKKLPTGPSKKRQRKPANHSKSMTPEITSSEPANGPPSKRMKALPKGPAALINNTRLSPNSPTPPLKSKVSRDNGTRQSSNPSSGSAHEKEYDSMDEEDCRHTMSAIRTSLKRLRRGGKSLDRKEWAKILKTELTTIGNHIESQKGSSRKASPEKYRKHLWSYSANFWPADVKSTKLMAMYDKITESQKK
# Protein translocase subunit SecA (Escherichia coli (strain K12)), sequence (P10408 whole entry): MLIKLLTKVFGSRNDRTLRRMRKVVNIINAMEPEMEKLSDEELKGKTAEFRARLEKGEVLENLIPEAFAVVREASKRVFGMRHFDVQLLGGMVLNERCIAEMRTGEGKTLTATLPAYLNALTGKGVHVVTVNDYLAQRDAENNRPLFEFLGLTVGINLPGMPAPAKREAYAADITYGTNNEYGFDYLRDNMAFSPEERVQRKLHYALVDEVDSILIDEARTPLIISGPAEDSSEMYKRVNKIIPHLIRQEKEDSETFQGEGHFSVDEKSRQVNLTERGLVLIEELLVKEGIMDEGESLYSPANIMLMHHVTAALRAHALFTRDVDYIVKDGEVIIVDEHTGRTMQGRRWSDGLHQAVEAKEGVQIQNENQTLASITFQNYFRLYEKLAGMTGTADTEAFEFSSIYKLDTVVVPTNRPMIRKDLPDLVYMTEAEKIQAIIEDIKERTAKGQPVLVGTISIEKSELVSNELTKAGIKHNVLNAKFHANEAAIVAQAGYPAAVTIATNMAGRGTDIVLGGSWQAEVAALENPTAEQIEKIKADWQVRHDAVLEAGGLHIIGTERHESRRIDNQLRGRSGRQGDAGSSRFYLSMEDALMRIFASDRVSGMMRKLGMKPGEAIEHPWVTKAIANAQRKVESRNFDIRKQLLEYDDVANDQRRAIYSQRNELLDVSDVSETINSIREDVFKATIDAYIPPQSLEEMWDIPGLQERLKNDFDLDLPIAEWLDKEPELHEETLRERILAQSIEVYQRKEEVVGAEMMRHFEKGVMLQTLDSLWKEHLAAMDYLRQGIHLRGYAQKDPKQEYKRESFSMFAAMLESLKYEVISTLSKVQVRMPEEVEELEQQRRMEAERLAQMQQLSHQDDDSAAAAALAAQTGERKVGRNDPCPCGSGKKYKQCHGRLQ
# Sialic acid-binding Ig-like lectin 9 (Homo sapiens), sequence (Q9Y336 whole entry): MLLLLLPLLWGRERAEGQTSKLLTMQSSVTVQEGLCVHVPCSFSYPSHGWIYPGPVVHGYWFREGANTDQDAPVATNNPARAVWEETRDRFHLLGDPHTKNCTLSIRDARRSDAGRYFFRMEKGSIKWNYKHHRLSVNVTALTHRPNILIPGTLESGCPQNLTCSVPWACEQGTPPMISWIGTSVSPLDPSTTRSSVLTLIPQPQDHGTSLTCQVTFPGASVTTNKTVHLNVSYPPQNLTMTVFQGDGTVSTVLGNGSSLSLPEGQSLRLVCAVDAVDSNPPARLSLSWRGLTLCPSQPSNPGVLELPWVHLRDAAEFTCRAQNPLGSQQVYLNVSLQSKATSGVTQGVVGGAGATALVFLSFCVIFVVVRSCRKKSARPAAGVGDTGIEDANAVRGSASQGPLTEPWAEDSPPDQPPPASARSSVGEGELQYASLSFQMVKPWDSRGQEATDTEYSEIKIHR
SMILES,Percent Effect [1] [%],Percent Effect [2] [%],Percent Effect [3] [%],Percent Effect [4] [%],Percent Effect [5] [%],Percent Effect [6] [%],Percent Effect [7] [%],Percent Effect [8] [%],Percent Effect [9] [%],Percent Effect [10] [%],Percent Effect [11] [%]
Cc1nc(C)n(C2CCCN(C(=O)c3cc4ccccc4n3C)C2)n1 (stereo not given),-3.87,7.79,-8.41,1.64,5.78,0.632,6.71,17.1,7.62,9.41,-16.3
CC(NC(=O)CNCCn1cccn1)c1ccc2c(c1)OCCO2 (stereo not given),-2.65,-7.79,0.13,7.51,5.62,1.07,7.6,-0.448,8.74,9.76,-7.52
Cc1ccc(C(=O)N2CCO[C@H]3[C@@H](OCc4ccccn4)CC[C@@H]32)o1,-2.21,10.4,-8.74,3.45,-4.44,11,12.7,11.5,-1.06,-8.97,-6.69
CCOc1cc(C(=O)N2CCCC(c3cc(C(N)=O)[nH]n3)C2)ccn1 (stereo not given),-4.21,10.5,5.83,-2.38,7.94,0,5.5,-0.364,3.45,16.1,-0.329
CC(NC(=O)c1cc(-c2cccc(Cl)c2)no1)C(=O)N1CCCC1 (stereo not given),-2.69,0,16.6,-3.21,-5.16,-2.37,7.19,-1.32,2.13,0,-4.18
COc1cc(C)nc(N2CCN(C(=O)CCc3nccs3)CC2)n1,-6.4,0,2.65,3.42,-5.6,-3.33,14.5,30.1,-2.65,2.44,-4.19
CC(NC(=O)NCCNc1ncccn1)c1cccs1 (stereo not given),-2.16,31.2,32.1,6.3,7.12,-2.49,4.9,12.3,8.74,24.4,-9.75
O=C(NCC1CC1)Nc1cnc2cc(Cl)ccc2c1O,-4.33,12.2,4.52,-10.8,-2.57,-1.62,8.89,8.61,-1.07,-1.3,-6.64
Cc1cc(C[S+]([O-])CC(=O)NCc2cccs2)no1 (stereo not given),-6.18,10.4,3.08,10.1,1.87,-6.05,1.01,5.94,8.74,19.5,-5.87
Cc1ccc2ncnc(N3CCOCC3c3c(C)nn(C)c3C)c2c1 (stereo not given),-3.4,5.33,-4.79,3.91,-0.487,-0.521,16,21.1,6.01,8.64,-5.67
Cc1nc(N2CCCC2)nc2c1CCN(Cc1ccco1)CC2,-1.94,10.7,8.01,0.178,0,-45.3,20.7,-2.8,3.12,12.5,-9.82
Cc1ccoc1C(=O)N1C[C@@H]2[C@@H](C1)OCC(=O)N2Cc1cccnc1,-4.32,-15.6,-0.37,0.332,-2.86,3.23,2.96,19.8,-27.5,-47.4,5.56
Cc1cnc2c(S(=O)(=O)NCC3CCS(=O)(=O)C3)cccc2c1 (stereo not given),-3.39,21.1,-0.0656,-5,6.26,3.24,16.8,7.48,7.39,23.5,-10.9
O=C(c1nc(COc2ccc3c(c2)OCO3)no1)N1CCCC1,-2.38,1.33,-0.332,4.46,-6.88,-12.5,9.98,3.63,3.17,5.13,-8.92
Cc1cc(C[C@@H]2COC[C@H]2NCc2ccccc2C(F)(F)F)on1,-5.6,4.05,-0.353,6.23,1.58,0.232,14,5.54,3.23,11.7,-18.2
CC(CNC(=O)c1ccccc1Oc1cccnc1)N(C)C (stereo not given),-2.21,10.8,-2.99,12.9,5.41,-0.476,5.69,-6.47,3.7,9.76,-1.53
COc1ccccc1OCC(=O)NS(=O)(=O)c1cc(F)ccc1F,-2.96,-2.7,1.01,2.58,-5.99,0,0.345,0.0392,0.529,4.88,-1.41
O=C(NCCc1cccc(O)c1)NC1CCN(c2ccccc2)C1=O (stereo not given),-7.43,0,2.02,-1.23,-2.82,1.04,11.7,-6.77,-1.64,1.24,-4.31
COc1ccc(S(=O)(=O)NCc2cccnc2N(C)C)cc1F,-1.87,20.2,-8.9,-2.51,2.74,6.08,4.18,21.9,8.37,24.1,-5.49
CC(C)c1csc(C2CCCN(C(=O)c3ncccn3)C2)n1 (stereo not given),-4.12,-2.7,4.03,-10.4,-4.99,-0.744,3.69,7.7,-3.23,-3.7,-2.9

# From ChEMBL document CHEMBL3988442, “University of Dundee, Small-Polar-MMV Screening Library” (2021)
